Assay outcomes from PubChem BioAssay.
MOR-DOR ag: OPRM1-OPRD1 heterodimerization agonism; P35372+P41143; cells, luminescence; activation, % at 9.3 µM; 340,000 tested, 0.3% active; AID 504326; in the data active means activation above about 18%;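 further: 0% = vehicle-treated cells and 100% = reference agonist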
HTR5A ag ctr: HTR5A agonism, opioid heterodimer counter-screen | P47898 | HTR5A agonist assay, luminescence, cell-based | activation, % at 9.3 µM | 340,000 tested, 0.61% active | AID 504692; in the data active means activation mostly above about 9.5%, no sharp cut-off; inactive means mostly below about 7.6%;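 further: 0% = cells with vehicle only and 100% = reference agonist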
Target sequence (P47898 whole entry, looked up): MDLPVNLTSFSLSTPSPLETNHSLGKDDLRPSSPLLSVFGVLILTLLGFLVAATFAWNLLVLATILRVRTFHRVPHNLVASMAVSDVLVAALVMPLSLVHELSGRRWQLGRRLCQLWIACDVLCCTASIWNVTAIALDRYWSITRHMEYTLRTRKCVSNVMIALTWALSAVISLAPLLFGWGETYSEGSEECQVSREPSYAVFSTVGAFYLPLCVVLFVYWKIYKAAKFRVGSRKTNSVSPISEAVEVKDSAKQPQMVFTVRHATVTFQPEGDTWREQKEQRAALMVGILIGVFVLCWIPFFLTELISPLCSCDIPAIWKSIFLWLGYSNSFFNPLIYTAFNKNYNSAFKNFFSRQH
HTR5A inv ctr: HTR5A inverse agonism, opioid heterodimer counter-screen; inhibition, % at 9.3 µM; HTR5A cell line, luminescence; 340,000 tested, 0.083% active; P47898; in the data active means inhibition mostly above about 23%, no sharp cut-off; inactive means mostly below about 18%;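 further: 0% = cells with DMSO and 100% = no-cell wells with DMSO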
MOR-DOR inv ag: inverse agonists of human mu-delta opioid receptor heterodimerization | inhibition, % at 9.3 µM | 340,000 tested, 0.21% active | cell-based MOR-DOR heterodimer luminescence, inverse agonism | AID 504357 | P35372+P41143; in the data active means inhibition above about 22%, passing the limit was not always enough;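 further: 0% = cells with DMSO and 100% = wells without cells with DMSO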
OPRM1-D1 inv cf: confirmation of human OPRM1-OPRD1 heterodimerization inverse agonists; shares compounds with MOR-DOR inv ag; cells expressing OPRM1/OPRD1 heterodimer, luminescence; inhibition, % at 9.3 µM; 580 tested, 20% active; AID 504900; in the data active means inhibition above about 32%;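 further: 0% = cells with DMSO and 100% = wells lacking cells with DMSO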
HTR5A inv ctr2: HTR5A inverse agonism, opioid heterodimer counter-screen. shares compounds with MOR-DOR inv ag. HTR5A-expressing cells, luminescence. inhibition, % at 9.3 µM. 580 tested, under 10 active. AID 504914; call rule not given here;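 further: 0% = cells with DMSO and 100% = no-cell wells with DMSO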
* = called active by the depositor; i = inactive; . = no result given. This is a sample that favours compounds with a hit; in the whole collection about 1.1% have one here.

SMILES	MOR-DOR ag	HTR5A ag ctr	HTR5A inv ctr	MOR-DOR inv ag	OPRM1-D1 inv cf	HTR5A inv ctr2
CCS(=O)(=O)N1CCC(C(=O)OCC(=O)c2ccc(Br)cc2)CC1	-7.0	-2.7	6.0	35.2*	1.4	-2.1
COC(=O)[C@]1(C)N[C@H](c2ccc(-c3ccccc3)cc2)[C@@H]2C(=O)N(C)C(=O)[C@@H]21	1.3	3.4	-1.7	-7.1	.	.
Clc1ccc(N2CCN(/N=C/c3cccnc3)CC2)cc1	-2.3	0.0	-0.1	11.5	.	.
CCc1cc2ccc(OC)cc2nc1SCC(=O)NNC(C)=O	-0.8	6.7	14.6	4.4	.	.
ON(Cc1c(F)cccc1Cl)Cc1c(F)cccc1Cl	-7.0	-4.2	1.9	35.1*	70.1*	9.3
C/C(=C\C(=S)Nc1ccccc1)Nc1ccccc1	-6.1	-10.4	13.5	31.5*	-22.4	2.3
Cc1ccc(C(=O)COC(=O)c2ccncc2)cc1[N+](=O)[O-]	-8.8	-2.8	20.3	48.8*	29.5	14.7
Cc1ccc(-c2n[nH]c(=S)n2C)cc1Cl	-6.4	-6.6	18.6*	32.6*	2.5	11.6
O=C1N=C(c2ccccc2)S/C1=C\c1cccs1	-5.8	-0.1	-8.4	34.3*	-434.4	-45.4
COC(=O)c1cc(S(=O)(=O)NCC2CCN(Cc3ccc(F)cc3)CC2)cn1C	-1.7	0.8	-3.2	9.1	.	.
NC(N)=NS(=O)(=O)c1ccc(N=C2C(=O)Nc3ccccc32)cc1	-10.4	-7.8	28.5	53.3*	70.0*	16.5
O=C(NNC(=S)NC(=O)C12CC3CC(CC(C3)C1)C2)c1ccncc1	-7.2	-6.9	6.4	42.2*	13.8	-5.3
O=C1C(=O)N(CNc2ccccn2)c2ccccc21	-13.4	-5.8	17.4	84.1*	68.3*	11.2
COc1cccc(CNC(=O)CCS(=O)(=O)c2cccc3nsnc23)c1	-1.2	-6.6	17.3	7.2	.	.
Cc1c(N=C2C(=O)Nc3ccccc32)c(=O)n(-c2ccccc2)n1C	-10.1	-6.2	17.5	52.1*	41.7*	23.0
Cc1ccc(C(=O)COC(=O)CCC(=O)Nc2cccc(Cl)c2)cc1[N+](=O)[O-]	-12.4	-7.0	16.7	51.6*	31.6*	6.6
Cc1ccc(C(=O)CNc2ccc(C)cc2C)cc1	-4.7	2.8	-6.2	26.1*	1.3	20.5
COC(=O)c1ccccc1NC(=O)Nc1cc(C(C)(C)C)on1	-1.0	1.1	-4.2	5.8	.	.
Cn1cnc([N+](=O)[O-])c1S(=O)(=O)Oc1ccc(Cl)cc1	-8.1	-6.0	23.7	39.5*	-24.5	20.4
CC(=O)c1ccc(NC(=O)CN2CCN(S(=O)(=O)c3ccc4ccccc4c3)CC2)cc1	0.0	4.2	-10.3	0.0	.	.
CCOc1ncccc1C(=O)Nc1cccc(-n2cnnn2)c1C	-3.0	0.5	3.4	11.7	.	.
O=C(CCCCCNC(=O)c1ccccc1Br)N=Nc1c(O)[nH]c2ccccc12	-0.8	-1.4	-4.0	4.1	.	.
CC(=O)c1ccc(N2CCN(C(=S)NCCCN(C)C)CC2)cc1	-1.6	2.0	-24.2	8.1	.	.
Cc1ccc(C(=O)CNc2ccccc2C)cc1	-7.0	0.2	-12.3	36.8	.	.
CCN1CCN(C(=O)CN2C(=O)COc3ccc(C)cc32)CC1	-1.5	-4.0	12.1	12.2*	i	-18.9
SMILES	MOR-DOR ag	HTR5A ag ctr	HTR5A inv ctr	MOR-DOR inv ag	OPRM1-D1 inv cf	HTR5A inv ctr2
CCN(CC)CC(=O)c1ccc(-c2ccccc2)cc1	-10.2	-2.9	9.5	54.2*	-57.6	5.0
Cc1nnc(NC(=O)c2ccc(S(=O)(=O)N(C)Cc3ccccc3)cc2)o1	-2.8	-4.5	8.0	15.7	.	.
NC(=O)C1CCN(Cc2nnnn2Cc2ccco2)CC1	-1.1	-0.5	8.2	6.5	.	.
C[C@H](CO)N1C[C@H](C)[C@@H](CN(C)C(=O)Nc2ccccc2)Oc2ccc(NC(=O)CCN3CCOCC3)cc2C1=O	0.1	-5.5	18.8	-0.6	.	.
COc1ccccc1NC(=O)CCC(=O)OCC(=O)c1ccc(C)c([N+](=O)[O-])c1	-9.6	6.3	5.2	53.2*	-409.8	-103.9
COC(=O)CCCC1=CC2=CC(=O)C(C)(OC(=O)c3cccs3)C(=O)C2=CN1CCN1CCOCC1 (stereo not drawn)	-0.9	6.8	-14.0	4.2	.	.
Cc1ccc(C(=O)COC(=O)CNC(=O)Cc2ccccc2)cc1[N+](=O)[O-]	-13.8	-6.0	29.2	57.3*	-46.3	-24.5
Cc1cc(C)nc(-n2nc(C)c(C3(O)C(=O)Nc4ccccc43)c2N)n1 (stereo not drawn)	-3.8	-4.3	11.4	23.5*	-15.3	-3.6
CCOC(=O)Cn1c(=O)c2c(nc3n2CCCN3CCc2ccccc2)n(C)c1=O	-2.4	3.3	-12.9	13.4	.	.
CCn1nc([N+](=O)[O-])c(C(C#N)c2nc3cc(C(F)(F)F)ccc3s2)c(Cl)c1=O (stereo not drawn)	-5.8	-1.5	1.4	30.9*	-3.9	-73.4
Cc1cc(C)nc(-n2nc(C)c(C3(O)C(=O)Nc4ccc(F)cc43)c2N)n1 (stereo not drawn)	-13.6	-9.7	17.1	62.0*	52.6*	7.6
Cc1ccc(-c2cc(-c3ccccc3)no2)cc1	2.6	-3.1	7.8	-14.2	.	.
O=C1C(=O)N(CCN2CCCCC2)c2ccccc21	-12.6	-4.9	25.1	71.9*	73.6*	4.5
O=C1C(=O)N(CCCc2ccccc2)c2ccccc21	-8.7	-2.7	5.5	43.4*	90.3*	1.8
CN(C)S(=O)(=O)c1ccc(-c2csc(N/N=C/c3ccco3)n2)cc1	12.2	6.3	16.1	-63.5	.	.
C/C(=N/NS(=O)(=O)c1ccc(C)c(C)c1)c1c[nH]c2ccccc12	-4.0	2.5	5.2	13.2	.	.
CCOc1ccccc1N1CCN(C(=O)c2cc3c(s2)CCC3)CC1	1.3	0.0	0.0	-6.9	.	.
COc1ccc(Cl)cc1NS(=O)(=O)c1cccc(C(=O)NCC(C)(C)N2CCOCC2)c1	-1.8	1.3	-3.7	7.2	.	.
Cc1cccc(OCCN2C(=O)C(=O)c3cc(C)ccc32)c1	-5.7	6.3	20.1	29.6*	-6.5	-16.0
O=C(CCC(=O)OCC(=O)c1cccc([N+](=O)[O-])c1)Nc1cccc(Cl)c1Cl	-11.0	-6.1	30.2	68.6*	64.2*	23.7
COc1cc(CC(=O)OCC(=O)N2CC(C)CC(C)C2)cc(OC)c1OC (stereo not drawn)	-0.1	3.1	-11.6	0.7	.	.
CCCCC(=O)NC(=S)Nc1ccccc1C(=O)Nc1ccccc1	-5.5	-2.5	10.2	29.9*	8.4	2.4
O=C(OCC(=O)c1ccccc1Br)c1ccccn1	-1.9	-2.2	22.1	9.5	.	.
CCCN1CCC(=NNc2ccc(C(=O)O)cc2)CC1	-7.7	-0.8	26.4	37.0*	-23.8	-142.5
